Bioassay records (PubChem BioAssay)
Compounds with a hit are over-represented: about 2.7% of the library has one in this group of screens.
ClpP mod: qHTS Assay for Activators of ClpP | actives 1.9% (n = 340,000) | Potency, µM (doses to about 57.5 µM) | purified B. subtilis ClpP, FRET peptide cleavage, 20 min; active = well fitted falling curve with a large enough effect; inconclusive = small, poorly fitted or top-dose-only effect; inactive = no such curve, though single readings can be large or run the other way; note: the source files actives as falling curves though it sought activators and does not explain the sign; nearly all actives have a fitted effect of over 65% in size
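FRET quenching reversal measured ClpP activation: 10 microg/mL B. subtilis ClpP at pH 8 with the FRET-FV decapeptide, read at 430 nm after 320 nm excitation. The 20-min minus 0-min signal was scaled between DMSO/no-enzyme wells and ADEP (5.8 microM final).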
gsp antagonist: qHTS for Antagonists of gsp, the Etiologic Mutation Responsible for Fibrous Dysplasia/McCune-Albright Syndrome: qHTS | gsp-mutant cells, cAMP HTRF, 30 min | Potency, µM (highest dose often 76.9 µM), usual class: inhibitors | actives 0.4% (n = 340,000); calls by dose curve; cell line not stated here;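 note: intracellular cAMP measured with PDE inhibitor Ro 20-1724 present during compound exposure; nearly all actives have a fitted effect of over 65% in size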
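Measurement of cellular cAMP by homogeneous time-resolved fluorescence following a 30 min compound exposure at 37C. The PDE inhibitor […] was present throughout; the assay buffer was DPBS with 0.05% BSA and 0.005% Tween 20.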
RXFP1 antagonist: qHTS Assay for Antagonists of the Relaxin Receptor RXFP1 | Relaxin receptor 1 (Homo sapiens), Q9HBX9 | HEK293-RXFP1, relaxin-stimulated cAMP HTRF, 30 min; active compounds read low | activity change, negative = inhibition, % at 57.5 µM | actives 0.59% (n = 350,000) | AID 1259400, 2018;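 active = activity change of -60% or lower, but not beyond a set lower limit; inconclusive = change between -60% and -40%, or beyond the set limit; inactive = change above -40%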
Target sequence (Q9HBX9 whole entry, looked up): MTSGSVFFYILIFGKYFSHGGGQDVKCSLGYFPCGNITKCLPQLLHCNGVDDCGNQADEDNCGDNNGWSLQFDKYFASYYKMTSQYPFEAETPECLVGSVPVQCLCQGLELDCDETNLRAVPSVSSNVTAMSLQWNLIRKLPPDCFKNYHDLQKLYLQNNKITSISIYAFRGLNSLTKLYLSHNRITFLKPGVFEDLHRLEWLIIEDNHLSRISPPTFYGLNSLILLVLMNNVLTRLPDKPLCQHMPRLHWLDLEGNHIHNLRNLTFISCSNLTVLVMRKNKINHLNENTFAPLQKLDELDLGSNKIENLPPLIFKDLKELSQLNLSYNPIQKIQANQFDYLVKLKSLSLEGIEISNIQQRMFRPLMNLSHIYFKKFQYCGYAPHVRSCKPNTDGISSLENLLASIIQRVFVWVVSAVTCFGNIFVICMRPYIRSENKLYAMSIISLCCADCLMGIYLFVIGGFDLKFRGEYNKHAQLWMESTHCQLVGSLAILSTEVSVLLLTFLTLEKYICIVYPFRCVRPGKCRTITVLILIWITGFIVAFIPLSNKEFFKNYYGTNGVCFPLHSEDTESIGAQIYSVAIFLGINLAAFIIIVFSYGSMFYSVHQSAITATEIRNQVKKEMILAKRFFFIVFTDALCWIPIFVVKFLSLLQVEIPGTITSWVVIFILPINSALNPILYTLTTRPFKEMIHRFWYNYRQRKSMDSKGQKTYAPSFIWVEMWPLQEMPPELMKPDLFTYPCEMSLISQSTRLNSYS
RXFP1 ag: qHTS Assay for Agonists of the Relaxin Receptor RXFP1; HEK293T-RXFP1 cAMP TR-FRET, 30 min; response scale: percent of porcine relaxin response, buffer zero; actives 0.3% (n = 370,000); Potency, µM (series often up to 57.5 µM), hits mostly activators; Relaxin receptor 1 (Homo sapiens), Q9HBX9; active = well fitted activation curve with a large enough effect; inconclusive = small, poorly fitted or top-dose-only effect; note: nearly all actives have a fitted effect of over 60% in size
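Agonist response is measured as cAMP accumulation in an RXFP1-transfected HEK293T line under PDE4 inhibition. Values are scaled between buffer-only and 29 nM porcine relaxin, and EC50s come from standard Hill equation fits.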
gsp ag: qHTS for Agonist of gsp, the Etiologic Mutation Responsible for Fibrous Dysplasia/McCune-Albright Syndrome: qHTS | actives 0.13% (n = 340,000) | Potency, µM (series often up to 76.9 µM), usual class: activators | gsp mutant cells, cAMP HTRF, 30 min; active = well fitted activation curve with a large enough effect; inconclusive = small, poorly fitted or top-dose-only effect, or another doubt; inactive = no such curve, though single readings can be large or run the other way; cell line not stated here;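 note: phosphodiesterase inhibitor Ro 20-1724 added with compounds to block cAMP breakdown; nearly all actives have a fitted effect of over 60% in size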
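Cells stably selected in G418 were plated at 2000/well, grown 16-24 hr, then given compounds in DMSO with the PDE inhibitor […] (300 uM solution added) for 30 min at 37C; cAMP was read by HTRF.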
Akt phos inh: HTS Assay for Inhibitors of Akt Phophorylation: Primary Screen. Neuro2A IGF-stimulated pAkt S473 HTRF, 20 min; active compounds read low. activity change, % for hits at 50 µM. actives 0.32% (n = 360,000). AID 651550, 2012; in the data active = activity change below about -80%; inconclusive = mostly about -51% to -80%
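Single-point screen (50 µM final compound) in Neuro2A cells stimulated 20 min with 6 nM IGF at 37 deg C. After lysis, Ser473-phosphorylated Akt read by HTRF (ex 330 nm, em 615/665 nm) as the 665/615 ratio.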
Numbers stand for hits; . = inactive; ? = inconclusive; / = no result shown; ! = not confirmed by another sample; [ ] = another dose, or the depositor's remark.

SMILES | ClpP mod | gsp antagonist | RXFP1 antagonist | RXFP1 ag | gsp ag | Akt phos inh
COc1ccc(CC(N)c2csc(NC(=O)c3cccc(OC(F)(F)F)c3)n2)cc1 (configuration not stated) | . | / | / | / | / | .
COc1ccc(-c2nn(-c3ccccc3)cc2/C=N/NC(=O)c2ccc3c(c2)OCO3)cc1 | / | / | / | . | / | /
COc1ccc(CNC(=O)C(C#N)c2nc3ccccc3nc2N2CCCC2)cc1 (configuration not stated) | . | . | . | . | . | -84%
CCCCOC(=O)c1sc2nc(C)cc(C)c2c1N | / | . | . | . | .[15.4 µM] | .
CCOC(=O)c1ccc(S(=O)(=O)N2CCN(c3nc(-c4cccs4)nc4ccccc34)CC2)cc1 | 10µM | / | / | / | / | /
COCCn1nnnc1C(c1ccc2ncccc2c1)N1CCN(c2ccccc2F)CC1 (configuration not stated) | . | . | . | . | . | -104%
CCc1cc2c(cc3c(=O)n(CC(=O)NC4CCCCC4)nc(CC)n32)s1 | . | / | . | . | / | /
N#Cc1nc(-c2ccc(COc3ccccc3)o2)oc1N1CCCCC1 | 32µM | / | . | . | / | /
Cc1cc(C)c(S(=O)(=O)Nc2cccc(-c3cn4ccccc4n3)c2)c(C)c1 | 28µM | / | . | . | / | /
Cc1cc(Cl)ccc1NC(=O)CCN1C(=O)NC(C)(C)C1=O | . | . | . | . | . | .
COc1ccc(C(=O)NN/C(C)=C/C(=O)C(F)(F)C(F)(F)C(F)(F)F)cc1 | 3.16µM | . | . | . | . | .
COc1ccc(O)c(/C=N/NC(=O)CCC(=O)Nc2cccc(C)c2)c1 | / | . | . | . | . | .
CCOc1ccc2oc(-c3ccccc3)c(C(=O)N(C)C)c2c1 | 25µM | . | . | . | . | .
Cc1cc(C)c2c(N)c(C(=O)Nc3nccs3)sc2n1 | 35µM | . | . | . | . | .
COc1ccc(NCC(=O)Nc2c(C)cccc2C)cc1S(=O)(=O)N1CCOCC1 | . | / | . | / | . | .
CCCCn1c(=O)n(C)c(=O)c2c(C(F)(F)F)cc(-c3ccncc3)nc21 | ? | . | . | . | . | .
O=C1C2C3C=CC(C4CC34)C2C(=O)N1/N=C/c1ccc(-c2cccc([N+](=O)[O-])c2)o1 (configuration not stated) | 31.6µM | . | . | . | .[15.4 µM] | .
COc1nc(C)nc2c1sc1nc3c(cc12)COC(C)(C)C3 | 28µM | . | . | . | . | .
COC(=O)c1ccc2nc(-c3ccc(C)cc3)c(CC3CCCCC3)n2c1 | . | / | / | / | / | .
COc1cccc(-c2nnc(SCC(=O)N3CCCc4ccccc43)o2)c1 | . | . | . | . | ? | .
C=C(CN(C)C)C(=O)c1cc(C)ccc1C | . | ? | -109 | / | ? | .
CCOc1cc(CNCCSc2nnnn2-c2ccccc2)ccc1OC | . | / | . | . | / | /
O=c1[nH]cc(C#Cc2ccccc2)c2ncncc12 | . | / | / | / | / | /
CCCN(CC(=O)Nc1cccc(Br)c1)CC(=O)Nc1ccc(F)c(F)c1F | . | 50µM | . | . | ? | .
Cc1ccc(S(=O)(=O)NNC(=O)c2ccc(C(=O)N(c3ccccc3)c3ccccc3)cc2)cc1 | . | / | / | / | / | /
Cc1ccc(Oc2ccc(/C=N/O)cn2)cc1 | 15.8µM | . | . | . | . | .
CCOc1ccccc1CNC(=O)c1cc2oc3ccccc3c2n1CC | 32µM! | . | . | . | . | .
O=S1(=O)CCN2C(Cc3ccc(SC(F)F)cc3)=CSC2=N1 | . | 32µM | . | . | ? | .
CC[N+](CC)(CCNC(=O)C(=O)NCC[N+](CC)(CC)Cc1ccccc1Cl)Cc1ccccc1Cl | / | / | . | / | / | /
